Assay [1] has as its system Plasmodium falciparum Sir2 (PF13_0152, Sir2A). Briefly: Plasmodium falciparum Sir2A binding compounds – biochemical, small-molecule microarray, 635 nm fluorescence, primary screen (AID 1098).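 Further: score merges spot fluorescence intensity with its signal-to-noise ratio.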 As to conditions: fluorescence 635 nm, higher = more signal.
Assay [2] in a line: probe aDKK1 binding to arrayed compounds – biochemical, biotinylated probe, 635/667 nm fluorescence, primary screen (AID 1099).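 Further: score merges 667nm spot fluorescence with signal to noise across triplicate slides.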 As to conditions: small-molecule microarray, higher = more signal.
A short description of assay [3]: probe aCHRDL2 binding to arrayed compounds – biochemical, biotinylated probe, 635/667 nm fluorescence, primary screen (AID 1100). To be noted: small-molecule microarray, higher = more signal.
Assay [4] in a line: change in splice reporter luminescence, either direction, cell-based, HEK293, spliceosome inhibition project, primary screen (AID 1101).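 Further: HEK293 cells carrying a splicing-competent luciferase reporter gene; test concentration not given here.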 To be noted: HEK293 splicing luciferase reporter, 24 h, higher = more signal, called active from +8 up or from −8 down. For orientation: A reporter such as luciferase makes a cellular process visible.
For assay [5], the target named is Fibroblast growth factor 10 (Homo sapiens) (UniProt O15520). Briefly: compounds binding fibroblast growth factor 10 – biochemical, small-molecule microarray, 635 nm fluorescence, primary screen (AID 1102). To be noted: FGF10 binding, fluorescence 635 nm, higher = more signal.
Chain of Fibroblast growth factor 10 (Homo sapiens) (O15520 whole entry, looked up): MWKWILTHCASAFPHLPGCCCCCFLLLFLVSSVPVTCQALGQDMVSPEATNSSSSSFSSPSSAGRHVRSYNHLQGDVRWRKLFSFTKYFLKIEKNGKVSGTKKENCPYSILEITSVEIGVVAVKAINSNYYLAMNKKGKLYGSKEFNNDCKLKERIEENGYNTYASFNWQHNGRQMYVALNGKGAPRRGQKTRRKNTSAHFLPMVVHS
The test system of assay [6] is glycogen synthase kinase-3 (GSK3A per assay name; protocol says GSK3B). Description: compounds binding glycogen synthase kinase-3 – biochemical, small-molecule microarray, 635 nm fluorescence, GSK3A, primary screen (AID 1103). Further: the record names both GSK3A and GSK3B. As to conditions: fluorescence 635 nm, higher = more signal.
Assay [7] deals with Epidermal growth factor receptor (Homo sapiens) (UniProt P00533). Briefly: compounds binding epidermal growth factor receptor – biochemical, small-molecule microarray, 635 nm fluorescence, primary screen (AID 1104).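 Further: score merges 667 nm emission intensity with spot signal to noise over triplicate slides.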 To be noted: EGFR binding, higher = more signal.
Chain of Epidermal growth factor receptor (Homo sapiens) (P00533 whole entry, looked up): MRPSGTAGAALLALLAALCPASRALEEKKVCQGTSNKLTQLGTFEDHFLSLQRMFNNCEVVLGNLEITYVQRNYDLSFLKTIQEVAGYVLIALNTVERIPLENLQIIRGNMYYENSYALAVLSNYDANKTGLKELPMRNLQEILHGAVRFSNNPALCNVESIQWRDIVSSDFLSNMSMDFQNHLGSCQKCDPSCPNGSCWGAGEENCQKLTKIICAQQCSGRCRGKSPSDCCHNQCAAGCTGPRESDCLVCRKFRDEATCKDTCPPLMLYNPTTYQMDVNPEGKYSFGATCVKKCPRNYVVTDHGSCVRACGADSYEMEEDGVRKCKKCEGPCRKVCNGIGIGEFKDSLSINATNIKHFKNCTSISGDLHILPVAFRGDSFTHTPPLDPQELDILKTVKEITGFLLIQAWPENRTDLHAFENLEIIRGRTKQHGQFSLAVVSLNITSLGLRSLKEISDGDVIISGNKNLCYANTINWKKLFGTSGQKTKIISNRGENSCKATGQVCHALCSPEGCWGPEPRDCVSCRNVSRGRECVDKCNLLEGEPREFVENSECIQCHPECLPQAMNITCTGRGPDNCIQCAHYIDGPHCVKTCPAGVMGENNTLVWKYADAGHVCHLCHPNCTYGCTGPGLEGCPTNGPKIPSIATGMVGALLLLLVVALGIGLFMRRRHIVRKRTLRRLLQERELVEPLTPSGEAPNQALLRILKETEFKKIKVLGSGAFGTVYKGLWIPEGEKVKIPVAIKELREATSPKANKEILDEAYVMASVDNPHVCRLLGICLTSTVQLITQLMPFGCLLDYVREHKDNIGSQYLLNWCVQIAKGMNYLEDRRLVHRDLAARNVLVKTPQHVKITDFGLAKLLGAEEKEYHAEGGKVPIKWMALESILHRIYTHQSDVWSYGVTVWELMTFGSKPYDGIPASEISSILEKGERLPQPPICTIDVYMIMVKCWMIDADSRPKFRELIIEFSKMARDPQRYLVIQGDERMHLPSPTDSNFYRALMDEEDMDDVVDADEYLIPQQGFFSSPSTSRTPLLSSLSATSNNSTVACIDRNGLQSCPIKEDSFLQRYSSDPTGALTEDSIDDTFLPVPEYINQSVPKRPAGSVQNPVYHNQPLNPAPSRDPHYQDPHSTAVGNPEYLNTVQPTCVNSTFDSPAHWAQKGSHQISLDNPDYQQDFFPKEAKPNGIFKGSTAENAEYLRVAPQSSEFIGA
For assay [8], the target named is Follistatin-related protein 3 (Homo sapiens) (UniProt O95633). Briefly: compounds binding follistatin-related protein 3 – biochemical, small-molecule microarray, 635 nm fluorescence, primary screen (AID 1105).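 Further: score merges emission near 667 nm and signal to noise per printed spot across three slides.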 To be noted: FSTL3 binding, higher = more signal.
Chain of Follistatin-related protein 3 (Homo sapiens) (O95633 whole entry, looked up): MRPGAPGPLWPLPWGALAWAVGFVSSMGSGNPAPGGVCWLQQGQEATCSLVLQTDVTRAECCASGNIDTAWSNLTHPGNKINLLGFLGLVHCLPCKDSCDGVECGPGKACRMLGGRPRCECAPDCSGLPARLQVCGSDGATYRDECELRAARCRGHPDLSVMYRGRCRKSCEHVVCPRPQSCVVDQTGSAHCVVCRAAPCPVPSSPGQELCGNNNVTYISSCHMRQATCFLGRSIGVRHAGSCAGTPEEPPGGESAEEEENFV
In assay [9] the target is Dickkopf-related protein 1 (Homo sapiens) (UniProt O94907). Briefly: small molecules binding DKK1 protein – biochemical, small-molecule microarray, 635 nm fluorescence scan, primary screen (AID 1106).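 Further: score merges emission near 667 nm with signal to noise over three replicate slides.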 As to conditions: higher = more signal.
Chain of Dickkopf-related protein 1 (Homo sapiens) (O94907 whole entry, looked up): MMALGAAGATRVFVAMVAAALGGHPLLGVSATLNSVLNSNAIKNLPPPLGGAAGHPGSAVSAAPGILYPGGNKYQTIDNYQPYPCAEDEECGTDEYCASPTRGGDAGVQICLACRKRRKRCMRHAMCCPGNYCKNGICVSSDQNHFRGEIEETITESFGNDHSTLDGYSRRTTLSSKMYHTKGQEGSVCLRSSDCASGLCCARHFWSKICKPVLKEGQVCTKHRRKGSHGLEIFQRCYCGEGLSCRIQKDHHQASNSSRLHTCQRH
In assay [10] the test system is Inhibin beta A chain (activin A). Briefly: small molecules binding activin A – biochemical, small-molecule microarray, 635 nm fluorescence scan, primary screen (AID 1107).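 Further: mouse activin A protein probed at 4.33 µg/mL on printed slides; score merges bound-protein fluorescence near 667 nm with spot signal-to-noise.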 To be noted: INHBA, higher = more signal.
The test system of assay [11] is Human papillomavirus type 1a protein E7 (residues 44-93). Description: small molecules binding HPV E7 44-93 – biochemical, small-molecule microarray, residues 44-93, 635 nm fluorescence, primary screen (AID 1108).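 Further: E7 fragment applied at 1 µg/mL in TBST for 1 h at 4 C; score combines spot fluorescence with its signal to noise ratio.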 To be noted: fluorescence 635 nm, higher = more signal.
Assay [12] can be described thus: hepatitis C replication reporter changes, two-sided – Huh7 cells, luciferase reporter, HCV replication inhibitor project, primary screen (AID 1109).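 Further: huh7 hepatoma cells harbouring a luciferase neomycin HCV replicon reporter; luciferase luminescence as measure of HCV replicon replication; test concentration not given here.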 To be noted: Huh7 HCV replicon luciferase reporter, 48 h; higher = more signal.
For assay [13], the target named is Left-right determination factor 2 (Homo sapiens) (UniProt O00292). Description: small molecules binding LEFTY2 protein – biochemical, small-molecule microarray, 635 nm fluorescence scan, primary screen (AID 1110). To be noted: higher = more signal.
Chain of Left-right determination factor 2 (Homo sapiens) (O00292 whole entry, looked up): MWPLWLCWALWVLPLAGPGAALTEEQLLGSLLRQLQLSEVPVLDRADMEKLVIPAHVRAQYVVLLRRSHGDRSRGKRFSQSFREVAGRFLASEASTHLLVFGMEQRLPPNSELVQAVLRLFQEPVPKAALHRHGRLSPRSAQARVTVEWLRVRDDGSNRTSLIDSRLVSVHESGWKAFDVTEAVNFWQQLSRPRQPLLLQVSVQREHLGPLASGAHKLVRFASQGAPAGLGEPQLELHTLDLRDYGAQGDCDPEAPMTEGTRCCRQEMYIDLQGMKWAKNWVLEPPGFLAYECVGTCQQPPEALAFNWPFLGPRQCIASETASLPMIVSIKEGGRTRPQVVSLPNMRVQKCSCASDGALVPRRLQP
The target in assay [14] is Calmodulin-1 (Homo sapiens) (UniProt P0DP23). Briefly: small molecules binding calmodulin-1 with EGTA – biochemical, small-molecule microarray, Cy5-labelled CALM1, profiling panel (AID 1111).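 Further: labelled calmodulin applied in Tris saline Tween buffer holding calcium plus EGTA and DTT.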 As to conditions: Cy5-CALM1 binding fluorescence, higher = more signal.
Assay [15] shares this target. Briefly: small molecules binding Ca-loaded calmodulin-1 – biochemical, small-molecule microarray, Cy5-labelled CALM1, plus calcium, artefact control for SMM control-protein annotation, profiling panel (AID 1112).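 Further: score merges spot fluorescence with signal to noise from triplicate slides.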 As to conditions: Cy5-CALM1 binding fluorescence, higher = more signal.
Assay [16] can be described thus: probe aWnt5a binding to arrayed compounds – biochemical, biotinylated probe, 635/667 nm fluorescence, primary screen (AID 1113).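 Further: score merges 667 nm fluorescence intensity with signal-to-noise per printed feature.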 To be noted: small-molecule microarray, higher = more signal.
Assay [17] in a line: probe aShh binding to arrayed compounds – biochemical, biotinylated probe, 635/667 nm fluorescence, primary screen (AID 1114).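 Further: probe is biotin-labelled aShh protein from a stem cell growth factor screen; measures binding of labelled protein to compounds printed on the slide; score merges feature fluorescence at 667 nm with signal-to-noise.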 To be noted: small-molecule microarray, higher = more signal.
Assay [18] in a line: probe aNog binding to arrayed compounds – biochemical, biotinylated probe, 635/667 nm fluorescence, primary screen (AID 1115).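 Further: probe is biotinylated aNog protein used at 0.15 µg/mL for 1 h at 4 C; z-score combines 667 nm fluorescence of each spot with its signal to noise.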 As to conditions: small-molecule microarray, higher = more signal.
Assay [19] deals with Torsin-1A-interacting protein 1 (Homo sapiens) (UniProt Q5JTV8). Briefly: compound microarray binding of lysate hLAP1 – cell lysate, small-molecule microarray, COS7 lysate, 635/667 nm fluorescence, primary screen (AID 1116). To be noted: 635 nm fluorescence, higher = more signal.
Chain of Torsin-1A-interacting protein 1 (Homo sapiens) (Q5JTV8 whole entry, looked up): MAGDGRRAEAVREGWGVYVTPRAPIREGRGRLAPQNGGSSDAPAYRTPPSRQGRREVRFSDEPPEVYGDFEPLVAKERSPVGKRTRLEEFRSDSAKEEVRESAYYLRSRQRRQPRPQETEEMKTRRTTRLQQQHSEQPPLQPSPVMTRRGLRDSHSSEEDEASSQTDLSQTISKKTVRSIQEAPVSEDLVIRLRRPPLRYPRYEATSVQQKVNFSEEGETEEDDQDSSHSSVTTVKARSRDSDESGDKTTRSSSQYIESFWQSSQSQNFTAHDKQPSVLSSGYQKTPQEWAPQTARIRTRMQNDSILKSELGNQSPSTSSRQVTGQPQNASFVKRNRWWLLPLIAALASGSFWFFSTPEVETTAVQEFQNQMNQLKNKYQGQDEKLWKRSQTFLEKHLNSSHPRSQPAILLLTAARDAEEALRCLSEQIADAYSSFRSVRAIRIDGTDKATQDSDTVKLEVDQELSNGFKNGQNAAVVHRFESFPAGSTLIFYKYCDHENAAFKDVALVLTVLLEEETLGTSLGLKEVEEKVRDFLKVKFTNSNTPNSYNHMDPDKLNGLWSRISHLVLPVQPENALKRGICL
Assay [20] has as its target Alpha-bungarotoxin (Bungarus multicinctus) (UniProt P60615). Briefly: compounds binding labelled alpha-BTX control protein – biochemical, small-molecule microarray, Alexa647 label, 635/667 nm fluorescence, artefact control for SMM control protein annotation, profiling panel (AID 1117). To be noted: alpha-BTX-A647 binding fluorescence, higher = more signal.

The source made the active and inactive calls.

Chain of Alpha-bungarotoxin (Bungarus multicinctus) (P60615 whole entry, looked up): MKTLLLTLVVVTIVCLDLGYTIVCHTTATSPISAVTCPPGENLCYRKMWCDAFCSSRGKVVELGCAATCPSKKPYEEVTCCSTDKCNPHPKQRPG

`COc1ccc(C(=O)Nc2ccc(CN3C(=O)[C@@]4(O[C@@H](CC(=O)N5CCC[C@H]5CO)[C@H]([Si](C)(C)c5ccc(OC)cc5)[C@H]4C)c4ccccc43)cc2)cc1`: the composite z-score was 1.4 in assay [1]; -0.143 in [2]; -0.0233 in [3]; 1.38 in assay [5]; 1.29 in assay [6]; 1.02 in assay [7]. The composite z-score stood at 1.44 in [8]; 1.14 in assay [9]; 0.715 in assay [10]; 0.825 in [11]; 1.13 in assay [13]; 0.11 in assay [14]. The composite z-score in assay [15] is -0.654; in assay [16], -0.0643; in assay [17], 0.0639; in [18], -0.0503; in assay [19] it was 1.01; in [20], 1.12. Also, the z-score in assay [4] is -0.681 (inactive); in assay [12] it was -2.19.
As to `COC(=O)c1c(CC[C@@H](CO)NC(=O)N[C@H](Cn2cc(Cc3ccccc3)nn2)C(C)C)oc(C(C)=O)c1C(=O)OC`, the composite z-score in assay [1] is 0.751; in assay [2], -0.195; in assay [3], -0.457; in assay [5], 1.16; in assay [6], 0.544; in [7], -0.172. The composite z-score is 0.678 in [8]; 0.857 in assay [9]; 0.509 in [10]; 0.712 in assay [11]; 0.637 in assay [13]; -0.279 in [14]. Moreover, the composite z-score in assay [15] was -0.573; in assay [16], -0.18; in assay [17], 0.288; in assay [18], -0.143; in assay [19] it was 0.223; in assay [20] it was 0.882. The z-score is -0.781 (inactive) in [4] and -0.0084 in assay [12].
Regarding `O=C1OCCC/C=C\[C@H]2OC34C=CCN(c5ccc6ccccc6c5)C(=O)[C@H]3N(CCCCCCO)C(=O)[C@@H]4C12` (stereo not given in full), the composite z-score was 1.35 in assay [1]; -0.234 in assay [2]; 0.711 in assay [3]; -0.873 in assay [5]; -0.525 in [6]; 0.102 in assay [7]. Further, the composite z-score in [8] is 0.0824; in [9], -1.71; in [10], 0.998; in assay [11], -1.45; in assay [13] it was -0.955; in assay [14] it was -0.761. Besides, the composite z-score in assay [15] is -0.384; in assay [16] it was -0.176; in [17], -0.179; in [18], -0.388; in assay [19], 2.93; in assay [20], -0.182. Moreover, the z-score in assay [4] is -1.39 (inactive); in assay [12], -0.625.
For the molecule `C=C/C=C/[C@H]1C(=C)CN([C@@H](Cc2ccccc2)C(=O)OC)[C@@H]1[C@H](O)Cc1ccccc1`, the composite z-score in [1] is -0.181; in assay [2] it was -0.167; in assay [3], 0.44; in [5], -0.557; in assay [6] it was -0.546; in assay [7] it was -1.23. Also, the composite z-score in assay [8] was -0.542; in [9], -0.306; in assay [10], 0.97; in assay [11] it was -0.784; in assay [13], -1.09; in assay [14], -0.679. Also, the composite z-score in [15] was -1.1; in assay [16] it was -0.129; in assay [17], -0.138; in assay [18], -0.0624; in [19] it was -0.207; in assay [20] it was -0.217. The z-score in assay [4] was 1.04 (inactive); in assay [12] it was -0.331.
Consider `O=C(NCc1ccc(F)cc1)[C@H]1C[C@H]2C(=O)N[C@@H](Cc3ccccc3)C(=O)N2[C@H]1c1ccc(O)cc1`, for which the composite z-score was 1.06 in assay [1]; -0.103 in assay [2]; 0.105 in assay [3]; 0.123 in assay [5]; -0.469 in assay [6]; -0.394 in assay [7]. The composite z-score in assay [8] was -0.383; in assay [9], 0.274; in assay [10], -0.266; in assay [11], 0.335; in [13] it was -0.469; in assay [14] it was 0.0755. The composite z-score is 0.531 in assay [15]; -0.148 in assay [16]; -0.244 in assay [17]; -0.235 in assay [18]; 0.33 in assay [19]; -0.051 in assay [20]. The values for the z-score in assay [4] and in assay [12] were -0.41 (inactive) and -0.522, respectively.

For the origin of these results see PubChem BioAssay.
